In paper PMC5540273 (PLoS ONE, 2017):

Experiments:
Details in all cases: concentration: 1 μM, replicates: in singlicate; n = 1
[1] = system: T1, PKAC-alpha
T1 construct: gene PRKACA

[2] = system: T2, PKAC-beta
T2 construct: gene PRKACB

[3] = system: PKMYT1
[4] = system: PKN1
[5] = system: PKN2
[6] = system: PLK1
[7] = system: PLK2
[8] = system: PLK3
[9] = system: PLK4
[10] = system: PRKCD
[11] = system: PRKCE
[12] = system: PRKCH
[13] = system: PRKCI
[14] = system: PRKCQ
[15] = system: PRKD1
[16] = system: PRKD2
[17] = system: PRKD3
[18] = system: PRKG1
[19] = system: PRKG2
[20] = system: T3, PRKR
T3 construct: gene EIF2AK2
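Note: KINOMEscan kinase panel screen.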

| SMILES | %Inh [1] [%] | %Inh [2] [%] | %Inh [3] [%] | %Inh [4] [%] | %Inh [5] [%] | %Inh [6] [%] | %Inh [7] [%] | %Inh [8] [%] | %Inh [9] [%] | %Inh [10] [%] | %Inh [11] [%] | %Inh [12] [%] | %Inh [13] [%] | %Inh [14] [%] | %Inh [15] [%] | %Inh [16] [%] | %Inh [17] [%] | %Inh [18] [%] | %Inh [19] [%] | %Inh [20] [%] |
| --- | --- | --- | --- | --- | --- | --- | --- | --- | --- | --- | --- | --- | --- | --- | --- | --- | --- | --- | --- | --- |
| Nc1ncnc2c1ncn2-c1cccc2ccccc12 [SKF-97184] | 10 | 0 | 0 | 0 | 0 | 28 | 18 | 9 | 0 | 16 | 5 | 5 | 22 | 0 | 0 | 0 | 0 | 0 | 0 | 0 |
| Nc1ncnc2c1ncn2-c1cccc(F)c1 [SKF-97560] | 21 | 0 | 0 | 4 | 0 | 34 | 22 | 25 | 9 | 1 | 3 | 0 | 22 | 20 | 0 | 10 | 9 | 0 | 10 | 0 |
| Cc1cccc(-c2cc(-c3c[nH]nc3-c3ccccn3)ccn2)c1 [GW679395] | 0 | 0 | 1 | 0 | 0 | 0 | 0 | 0 | 0 | 0 | 13 | 0 | 4 | 35 | 57 | 48 | 22 | 0 | 0 | 0 |
| O=C(NCc1cccs1)c1cc(C(=O)c2c(Cl)cccc2Cl)c[nH]1 [GW823670] | 6 | 3 | 0 | 0 | 0 | 0 | 0 | 0 | 0 | 0 | 9 | 0 | 0 | 0 | 35 | 3 | 13 | 0 | 0 | 0 |
| COc1cc(Nc2nccc(N3CCC(NC(=O)C4COc5ccccc5O4)C3)n2)cc(OC)c1OC (stereo not shown) [GSK1379761] | 4 | 0 | 5 | 0 | 7 | 13 | 0 | 0 | 9 | 18 | 3 | 4 | 0 | 0 | 0 | 10 | 0 | 0 | 3 | 13 |
| O=C(Nc1n[nH]c2nc(-c3ccccc3)c(Br)cc12)C1CC1 [SB-708998] | 0 | 2 | 8 | 21 | 0 | 10 | 0 | 0 | 2 | 0 | 0 | 15 | 26 | 0 | 0 | 0 | 17 | 14 | 0 | 0 |
| CN(C)c1cc(-c2ccc3c(N)n[nH]c3c2)nc(N)n1 [GSK2219329] | 32 | 0 | 0 | 0 | 0 | 0 | 0 | 0 | 0 | 0 | 0 | 14 | 17 | 0 | 0 | 0 | 0 | 1 | 1 | 5 |
| O=C(Nc1n[nH]c2nc(-c3ccccc3)c(Cl)cc12)C1CC1 [SB-734909] | 0 | 0 | 16 | 45 | 0 | 24 | 0 | 13 | 29 | 2 | 10 | 0 | 0 | 0 | 0 | 35 | 5 | 6 | 20 | 0 |
| COc1cc(Nc2ccnc3ccc(C(F)(F)F)cc23)cc(OC)c1OC [GW577382] | 14 | 4 | 6 | 0 | 0 | 12 | 0 | 0 | 50 | 15 | 19 | 13 | 48 | 4 | 6 | 6 | 0 | 3 | 6 | 0 |
| COc1cc(OC)cc(-c2cc3cnc(N)nc3nc2NC(=O)NC(C)(C)C)c1 | 0 | 0 | 0 | 0 | 22 | 0 | 0 | 0 | 0 | 0 | 51 | 0 | 2 | 0 | 0 | 0 | 0 | 14 | 0 | 16 |
| O=C1NC(=O)C(c2ccccc2)=C1Nc1cccc(O)c1 [SB-390534] | 0 | 5 | 0 | 0 | 21 | 0 | 20 | 27 | 11 | 5 | 17 | 0 | 9 | 0 | 0 | 3 | 0 | 8 | 2 | 100 |
